Experimental data reported in PubChem BioAssay (Tox21).
Results filed as inconclusive are left out. A call without a number means that no potency is given here. A structure can be active in one record and inactive in another. Calls of active or inactive are those of the source. Unless noted, the call rests on the fitted dose curve; in most records, active means well fitted curve in the direction sought with a large enough effect in the repeat runs; inconclusive means weak or mixed curves; inactive means no such curve, though single readings can be large; an effect the other way counts as inactive or inconclusive.

Target: Retinoic acid receptor RXR-alpha (Homo sapiens) (UniProt P19793)
Experiment: qHTS assay to identify small molecule agonists of the RXR signaling pathway (AID 1159527; calls by dose curve; further: nearly all actives have a fitted effect of over 35% in size; further: potency means the concentration at half of the fitted maximal effect)
Conditions: HEK293T RXRa-UAS-bla, beta-lactamase ratio, 16 h; series mostly up to 76.8 µM; activation: at the top concentration
Procedure, shortened: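 Beta-lactamase reporter assay, agonist format. Engineered HEK 293T line, charcoal-stripped FBS at 2%, overnight (16 hr) exposure, fluorescence at 460 and 530 nm after 405 nm excitation.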

Retinoic acid receptor RXR-alpha (Homo sapiens), sequence (P19793 whole entry, looked up): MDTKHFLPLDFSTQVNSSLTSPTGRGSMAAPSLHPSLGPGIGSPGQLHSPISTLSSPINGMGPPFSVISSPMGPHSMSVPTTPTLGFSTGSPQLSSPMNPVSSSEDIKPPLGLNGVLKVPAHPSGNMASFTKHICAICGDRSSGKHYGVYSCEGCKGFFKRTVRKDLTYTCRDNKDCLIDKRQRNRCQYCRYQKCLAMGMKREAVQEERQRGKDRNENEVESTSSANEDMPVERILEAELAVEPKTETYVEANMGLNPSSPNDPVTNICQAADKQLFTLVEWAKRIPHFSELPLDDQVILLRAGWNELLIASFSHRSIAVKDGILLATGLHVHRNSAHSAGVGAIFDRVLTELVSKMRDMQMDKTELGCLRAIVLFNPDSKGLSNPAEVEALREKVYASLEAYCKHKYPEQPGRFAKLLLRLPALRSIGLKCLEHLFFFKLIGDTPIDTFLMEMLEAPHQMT

SMILES | Potency | activation
CCc1ccccc1O | 5.47 µM (active) and inactive | 
NS(=O)(=O)c1cc2c(cc1Cl)NC=NS2(=O)=O | inactive | 
CC1(C)CC(N=C=O)CC(C)(CN=C=O)C1 (stereo not drawn) | inactive | 
NCc1cccc(CN)c1 | inactive | 
C[C@@H]1O[C@@H](OC[C@H]2O[C@@H](Oc3c(-c4ccc(O)c(O)c4)oc4cc(O)cc(O)c4c3=O)[C@H](O)[C@@H](O)[C@@H]2O)[C@H](O)[C@H](O)[C@H]1O | inactive | 
CC(=O)CCc1ccccc1 | inactive | 
Nc1nc2ncc(CNc3ccc(C(=O)N[C@@H](CCC(=O)O)C(=O)O)cc3)nc2c(=O)[nH]1 |  | 13.1% [at 35.3 µM] (inactive)
Cc1cc(O)cc(C)c1Cl | inactive | 
NC(=O)NNc1ccccc1 | inactive | 
Oc1ccc2ccccc2c1 |  | -17.5% (inactive)
CCOC(=O)/C=C\C(=O)OCC | inactive | 
NC(=O)/N=N/C(N)=O | inactive | 
CNC[C@H](O)[C@@H](O)[C@H](O)[C@H](O)CO | inactive | 
CCCCCC/C=C/CCCCCCCC(=O)O | inactive | 
Clc1cc(Cl)c(Cl)cc1Cl | inactive | 
CC(C)n1c(/C=C/[C@@H](O)C[C@@H](O)CC(=O)O)c(-c2ccc(F)cc2)c2ccccc21 |  | -6.42% [at 35.3 µM] (inactive)

Tested on: not listed separately
Experiment: qHTS assay to identify small molecule agonists of the RXR signaling pathway - cell viability counter screen (AID 1159529); further: nearly all actives have a fitted effect of over 50% in size; further: potency means the concentration at half of the fitted maximal effect;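 on activity change, negative = cytotoxicity: HEK 293T cells carrying an RXR-alpha UAS beta-lactamase reporter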
Conditions: RXR-alpha-bla HEK293T viability, CellTiter-Glo, 16 h; series mostly up to 76.8 µM; activity change, negative = cytotoxicity: at the top concentration
Procedure, shortened: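 Same-well viability check after the LiveBLAzer FRET read: CellTiter-Glo added, luminescence measured after 30 min at room temperature. Reporter HEK 293T cells had been treated with compounds for 16 hr following a 5 hr preincubation.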

SMILES | Potency | activity change, negative = cytotoxicity
CN(CCOc1ccc(CC2SC(=O)NC2=O)cc1)c1ccccn1 (stereo not drawn) | inactive | 
O=S(=O)(Oc1ccc(Cl)cc1Cl)c1ccccc1 | inactive | 
Cc1ccc(C(=O)O)o1 | inactive | 
CCCCCCCCCC(=O)O | inactive | 
CCc1ccccc1O | inactive | 
C[C@@H](O)[C@H]1C(=O)N2C(C(=O)O)=C(S[C@@H]3CN[C@H](C(=O)N(C)C)C3)[C@H](C)[C@H]12 | inactive | 
Nc1c(S(=O)(=O)O)cc(Br)c2c1C(=O)c1ccccc1C2=O | inactive | 
CCC(=O)O | inactive | 
NS(=O)(=O)c1cc2c(cc1Cl)NC=NS2(=O)=O | inactive | 
CC1(C)CC(N=C=O)CC(C)(CN=C=O)C1 (stereo not drawn) | inactive | 
O=C(O)c1ccc([N+](=O)[O-])cc1 | inactive | 
O=Nc1ccc(O)cc1 | inactive | 
NCc1cccc(CN)c1 | inactive | 
C[C@@H]1O[C@@H](OC[C@H]2O[C@@H](Oc3c(-c4ccc(O)c(O)c4)oc4cc(O)cc(O)c4c3=O)[C@H](O)[C@@H](O)[C@@H]2O)[C@H](O)[C@H](O)[C@H]1O | inactive | 
CC(=O)CCc1ccccc1 | inactive | 
c1ccc2ccccc2c1 | inactive | 
Nc1nc2ncc(CNc3ccc(C(=O)N[C@@H](CCC(=O)O)C(=O)O)cc3)nc2c(=O)[nH]1 | inactive | 
COC(=O)Nc1nc2ccc(Sc3ccccc3)cc2[nH]1 | inactive | 
Cc1cc(O)cc(C)c1Cl |  | -5.35% (inactive)

SMILES | Potency | activity change, negative = cytotoxicity
Nc1cc(-c2ccncc2)c[nH]c1=O | inactive | 
NC(=O)NNc1ccccc1 | inactive | 
C/C=C(C)/C=C/C=C(C)C | inactive | 
CCCCCCCCCCCCOCC1CO1 (stereo not drawn) | inactive | 
Oc1ccc2ccccc2c1 |  | 5.08% (inactive)
CCOC(=O)[C@H](CCc1ccccc1)N[C@@H](C)C(=O)N1Cc2ccccc2C[C@H]1C(=O)O | inactive | 
C=C1C2CCC(C2)C1(C)C (stereo not drawn) | inactive | 
Cc1cc(=O)[nH]c(C(C)C)n1 | inactive | 
CCOC(=O)/C=C\C(=O)OCC |  | -1.43% (inactive)
CC1COc2ccccc2N1C(=O)C(Cl)Cl (stereo not drawn) | inactive | 
NC(=O)/N=N/C(N)=O | inactive | 
CNC[C@H](O)[C@@H](O)[C@H](O)[C@H](O)CO | inactive | 
COCC(=O)O | inactive | 
OC1CCCC1 | inactive | 
CCCCCC/C=C/CCCCCCCC(=O)O | inactive | 
COC(=O)c1ccc(C(=O)OC)cc1 | 15.7 µM (active) and inactive | 
Clc1ccc(Cl)c(Cl)c1Cl | inactive | 
Clc1cc(Cl)c(Cl)cc1Cl | inactive | 
O=C1N=C(O)CN1/N=C/c1ccc(-c2ccc([N+](=O)[O-])cc2)o1 | inactive | 

Tested on: not listed separately
Experiment: qHTS assay to identify small molecule antagonists of the retinoid acid receptor (RAR) signaling pathway - cell viability counter screen (AID 1159551); further: nearly all actives have a fitted effect of over 35% in size
Conditions: C3RL4 cells viability, ATP luminescence (CellTiter-Glo), 6 h; series mostly up to 92.4 µM; activity change, negative = cytotoxicity: at the top concentration
Procedure, shortened: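 Measured by luminescent ATP detection, viability reflects C3RL4 cells treated 6 h at 37 C with test chemicals in the presence of 1 uM (final) retinol.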

SMILES | Potency | activity change, negative = cytotoxicity
CN(CCOc1ccc(CC2SC(=O)NC2=O)cc1)c1ccccn1 (stereo not drawn) | inactive | 
O=S(=O)(Oc1ccc(Cl)cc1Cl)c1ccccc1 | inactive | 
Cc1ccc(C(=O)O)o1 | inactive | 
CCCCCCCCCC(=O)O | inactive | 
CCc1ccccc1O | inactive | 
C[C@@H](O)[C@H]1C(=O)N2C(C(=O)O)=C(S[C@@H]3CN[C@H](C(=O)N(C)C)C3)[C@H](C)[C@H]12 | inactive | 
Nc1c(S(=O)(=O)O)cc(Br)c2c1C(=O)c1ccccc1C2=O |  | -3.77% [at 42.5 µM] (inactive)
CCC(=O)O | inactive | 
NS(=O)(=O)c1cc2c(cc1Cl)NC=NS2(=O)=O | inactive | 
CC1(C)CC(N=C=O)CC(C)(CN=C=O)C1 (stereo not drawn) | inactive | 
O=C(O)c1ccc([N+](=O)[O-])cc1 | inactive | 
O=Nc1ccc(O)cc1 |  | -2.99% (inactive)
NCc1cccc(CN)c1 | inactive | 
C[C@@H]1O[C@@H](OC[C@H]2O[C@@H](Oc3c(-c4ccc(O)c(O)c4)oc4cc(O)cc(O)c4c3=O)[C@H](O)[C@@H](O)[C@@H]2O)[C@H](O)[C@H](O)[C@H]1O | inactive | 
CC(=O)CCc1ccccc1 | inactive | 
c1ccc2ccccc2c1 | inactive | 
Nc1nc2ncc(CNc3ccc(C(=O)N[C@@H](CCC(=O)O)C(=O)O)cc3)nc2c(=O)[nH]1 | inactive | 
COC(=O)Nc1nc2ccc(Sc3ccccc3)cc2[nH]1 | inactive | 
Cc1cc(O)cc(C)c1Cl | inactive | 
Nc1cc(-c2ccncc2)c[nH]c1=O | inactive | 

SMILES | Potency | activity change, negative = cytotoxicity
NC(=O)NNc1ccccc1 | inactive | 
C/C=C(C)/C=C/C=C(C)C | inactive | 
CCCCCCCCCCCCOCC1CO1 (stereo not drawn) | inactive | 
Oc1ccc2ccccc2c1 | inactive | 
CCOC(=O)[C@H](CCc1ccccc1)N[C@@H](C)C(=O)N1Cc2ccccc2C[C@H]1C(=O)O | inactive | 
C=C1C2CCC(C2)C1(C)C (stereo not drawn) | inactive | 
Cc1cc(=O)[nH]c(C(C)C)n1 | inactive | 
CCOC(=O)/C=C\C(=O)OCC | inactive | 
CC1COc2ccccc2N1C(=O)C(Cl)Cl (stereo not drawn) | inactive | 
NC(=O)/N=N/C(N)=O |  | -0.771% (inactive)
CNC[C@H](O)[C@@H](O)[C@H](O)[C@H](O)CO | inactive | 
COCC(=O)O | inactive | 
OC1CCCC1 | inactive | 
CCCCCC/C=C/CCCCCCCC(=O)O | inactive | 
COC(=O)c1ccc(C(=O)OC)cc1 |  | 2.38% (inactive)
Clc1ccc(Cl)c(Cl)c1Cl | inactive | 
Clc1cc(Cl)c(Cl)cc1Cl | inactive | 
O=C1N=C(O)CN1/N=C/c1ccc(-c2ccc([N+](=O)[O-])cc2)o1 | inactive | 
CC(C)n1c(/C=C/[C@@H](O)C[C@@H](O)CC(=O)O)c(-c2ccc(F)cc2)c2ccccc21 | inactive | 
